WT yeast gro inh: growth inhibition of WT yeast, mitochondrial fusion screen; 2.1% of 190,000 active; inhibition, % at 10 µM; AID 1362; mitochondrial fusion phenotypic screen, WT strain; in the data active = inhibition above about 58%; tested in S. cerevisiae
CHOP inhibitor: CHOP inhibition in unfolded protein response | CHO-K1 CHOP-promoter luciferase, tunicamycin-induced, 15-18 h | inhibition, % at 10 µM | 3.8% of 220,000 active | AID 2732;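 active = compounds that reduced the stress-induced luciferase reporter signal by more than about 70% of percent inhibition, limit read from the data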;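 note: 0% = tunicamycin plus vehicle and 100% = wells without tunicamycin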
Lmaj promast: Leishmania major promastigote growth inhibition. inhibition, % at 10 µM. Leishmania major promastigotes, resazurin fluorescence viability. 9% of 200,000 active; in the data active = inhibition above about 50%;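 note: promastigotes grown with compound for 44 hours at 28 °C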
RAM inhibit: yeast RAM network inhibition; S. cerevisiae dse1pr::URA3 reporter, 5-FOA growth OD615, 2 d; analog-sensitive cbk1-as2 kinase mutant strain; inhibition, % at 50 µM; 1.8% of 190,000 active; AID 868;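 active = inhibition above a set limit, 3 SD over mean compound inhibition, cut at about 8.4% in these data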;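 note: 0% = DMSO-only wells with no growth and 100% = 10 µM 1-NA-PP1 full growth; inhibition rescues growth on 5-FOA so higher OD means more RAM inhibition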
* marks the source's active call; other numbers are inactive results. Rows were chosen to be rich in hits. Some 13% of all compounds tested hit in one or more screens of this group.

`Cc1c(C)c(C)c(CN2CCCC2)c(C)c1C` gave CHOP inhibitor 9.
Cc1ccc(OC(=O)c2cc(C)nn2C(C)(C)C)cc1 was read as CHOP inhibitor -7.
COc1ccc(F)cc1C(=O)C1CCCN(Cc2cccn2-c2cccnc2)C1 (stereo unspecified) was read as WT yeast gro inh -6, CHOP inhibitor 6, Lmaj promast 74* and RAM inhibit 0.
`CC(CCc1ccccc1)NC(=O)COC(=O)C1CCC(C(C)(C)C)CC1` (stereo unspecified) gave WT yeast gro inh 48, CHOP inhibitor 36, Lmaj promast -6 and RAM inhibit 4.
O=C(Nc1ccc(F)cc1)Nc1cc(OCC(F)(F)F)cc(OCC(F)(F)F)c1 was read as WT yeast gro inh 20, CHOP inhibitor 102*, Lmaj promast 99* and RAM inhibit 3.
Screening Cc1cc(C)n(C(=O)c2ccc([N+](=O)[O-])c(Cl)c2)n1 returned WT yeast gro inh -12, CHOP inhibitor 35, Lmaj promast 92* and RAM inhibit 2.
For O=C(Nc1ccc(C(=O)O)cc1)Nc1cccc([N+](=O)[O-])c1 the results were WT yeast gro inh -6, CHOP inhibitor 21, Lmaj promast 28 and RAM inhibit 0.
Screening Cc1ccc(C(=O)N[C@@H](C)CN2C3=NC[C@H](C)N3C[C@H]2Cc2ccc(O)cc2)cc1Br returned CHOP inhibitor -4.
Screening COc1ccc(/C=N/Nc2c(Cl)cc(Cl)cc2Cl)cc1CN1CCOCC1 returned WT yeast gro inh 29, CHOP inhibitor 45, Lmaj promast 24 and RAM inhibit -1.
O=C(CC1C(=O)NCCN1Cc1ccc(F)cc1)NCCCn1cccn1 (stereo unspecified) was read as WT yeast gro inh -2, CHOP inhibitor 4, Lmaj promast -8 and RAM inhibit 2.
For CCOC(=O)C1CCN(Cc2ccc(OC)c(C)c2OC)CC1 the results were WT yeast gro inh -9, CHOP inhibitor -11, Lmaj promast 64* and RAM inhibit 0.
For Cc1ccc(C)c(NC(=O)Cc2coc3cc4c(cc23)CCC4)c1 the results were WT yeast gro inh -13, CHOP inhibitor 85*, Lmaj promast 0 and RAM inhibit 4.
`COCCN(C(=O)CSc1ncc(C(F)(F)F)cc1Cl)c1c(N)n(Cc2ccccc2)c(=O)[nH]c1=O` gave WT yeast gro inh -9, CHOP inhibitor -15, Lmaj promast -7 and RAM inhibit 2.
COC(=O)c1cc2occc2n1Cc1nc(-c2cccc(Cl)c2)oc1C was read as WT yeast gro inh 10, CHOP inhibitor 3, Lmaj promast -6 and RAM inhibit 11*.
`CN(C)c1ccc(-c2nn3c(-c4ccc(Cl)cc4)nnc3s2)cc1` gave WT yeast gro inh 15, CHOP inhibitor -8, Lmaj promast -4 and RAM inhibit 2.
COc1cc(OC)c(NC(=S)Nc2cc(Cl)cc(Cl)c2)cc1Cl was read as WT yeast gro inh 83*, CHOP inhibitor 54, Lmaj promast 35 and RAM inhibit 2.
`COc1ccc(S(=O)(=O)NC(CC(=O)NCCc2ccc(OC)c(OC)c2)C(C)C)cc1` (stereo unspecified) gave WT yeast gro inh -2, CHOP inhibitor -14, Lmaj promast -9 and RAM inhibit 1.
`COc1ccc(C2CC2C(C)=O)cc1` (stereo unspecified) gave WT yeast gro inh -11, CHOP inhibitor 17, Lmaj promast -10 and RAM inhibit 0.
CC(C)Nc1ncnc2ccc(Br)cc12 was read as WT yeast gro inh 17, CHOP inhibitor 79*, Lmaj promast 43 and RAM inhibit 2.
Cc1ccc(CNC(=O)CSc2nc3n[nH]c(C)c3c(=N)n2-c2cccc(C)c2)cc1 was read as WT yeast gro inh 6, CHOP inhibitor 66, Lmaj promast 3 and RAM inhibit 0.
CC(C)n1c(SCC(N)=O)nc2c1c(=O)n(C)c(=O)n2C was read as WT yeast gro inh 7, CHOP inhibitor -3, Lmaj promast -4 and RAM inhibit 1.
For CCCOc1ccc(OCCN2CCCC(C)C2)cc1 (stereo unspecified) the results were WT yeast gro inh 11, CHOP inhibitor 12, Lmaj promast 96* and RAM inhibit 0.
`CCOc1ccc(C(=O)Nc2c3c(nn2-c2ccc(F)cc2)CS(=O)C3)cc1` (stereo unspecified) gave WT yeast gro inh 0, CHOP inhibitor -6, Lmaj promast 2 and RAM inhibit 2.
`Cc1nc(N2CCCCC2)nc(N2CCCCC2)c1C=O` gave WT yeast gro inh 2, CHOP inhibitor -15, Lmaj promast -2 and RAM inhibit 4.
For CC(C)[C@H](NS(=O)(=O)c1ccccc1)C(=O)OCn1nnc2ccccc2c1=O the results were WT yeast gro inh -9, CHOP inhibitor 35, Lmaj promast -2 and RAM inhibit 4.
Screening COc1ccc(/C=N/NC(=O)c2ccc(Cl)cc2)cc1Cn1cc(Cl)cn1 returned WT yeast gro inh 0, CHOP inhibitor 86*, Lmaj promast 11 and RAM inhibit 1.
For Brc1ccccc1-c1nnc(CSc2nncn2-c2ccccc2)o1 the results were WT yeast gro inh -5, CHOP inhibitor 14, Lmaj promast 98* and RAM inhibit 2.
Screening C=CCc1ccccc1OCC(O)CN1CCN(c2ccc(OC)cc2)CC1 (stereo unspecified) returned WT yeast gro inh -5, CHOP inhibitor 37, Lmaj promast 70* and RAM inhibit 0.
`O=C(Cc1ccccc1)NNc1c2ccccc2nc2ccccc12` gave WT yeast gro inh 59*, CHOP inhibitor 42, Lmaj promast 31 and RAM inhibit 2.
Screening Cc1cccn2cc(-c3cccc(NC(=O)c4cccs4)c3)nc12 returned WT yeast gro inh -4, CHOP inhibitor 0, Lmaj promast 10 and RAM inhibit 2.
COc1ccccc1N1CCN(C(=O)c2ccc(S(=O)(=O)N3CCCC3)cc2)CC1 was read as WT yeast gro inh -15, CHOP inhibitor -5, Lmaj promast 63* and RAM inhibit 5.
`CCc1ccc(C2c3[nH]c4ccccc4c3CCN2C(=O)c2cc(C)nn2C)cc1` (stereo unspecified) gave WT yeast gro inh 33, CHOP inhibitor 6, Lmaj promast 60* and RAM inhibit 2.
COC(=O)c1cc2sccc2n1Cc1nc(-c2cccc(Cl)c2)oc1C was read as WT yeast gro inh -4, CHOP inhibitor 26, Lmaj promast 64* and RAM inhibit 5.
For CCCc1cc(=O)[nH]c(SCC(=O)c2cc(C)n(-c3c(C)n(C)n(-c4ccccc4)c3=O)c2C)n1 the results were WT yeast gro inh -7, CHOP inhibitor 0, Lmaj promast -10 and RAM inhibit 0.
For CCCNc1cc(C)c(C#N)c2nc3ccccc3n12 the results were WT yeast gro inh -12, CHOP inhibitor 17, Lmaj promast 0 and RAM inhibit -1.
For COc1ccc([N+](=O)[O-])cc1NC(=O)c1ccc(-n2nc(C)cc2C)cc1 the results were WT yeast gro inh -14, CHOP inhibitor 70, Lmaj promast -7 and RAM inhibit 2.
